In PubChem BioAssay AID540313 (Sanford-Burnham Center for Chemical Genomics, 2011):
Where “and” joins values, the source holds several entries; their conditions need not be identical. Identical values can stand only once. Screen size: about 2,500 compounds; fewer than 10 were called active. These entries were drawn from the full list. Values without a mark were called inactive.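 The calls were made as follows: active = inhibition of at least 30% at 20 µM; inactive = the rest.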

Test: colorimetric readout interference by compounds, confirmation, artefact control for Scp-1 inhibitor project, biochemical, single concentration (AID 540313);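 also: compounds added after enzyme reaction finished so only phosphate colour detection is probed; plate controls were DMSO wells with completed Scp-1 reaction for no effect and substrate wells lacking enzyme for full effect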
Details: Colorimetric interference counterscreen, malachite green absorbance 630 nm; at 20 µM; stronger effect = higher value

SMILES | apparent inhibition (interference)
Cn1c(N)c(C(=O)COC(=O)c2ccc3ccccc3c2)c(=O)n(C)c1=O | -13.1%
N/C(=N\OC(=O)N1c2ccccc2Sc2ccccc21)c1ccc(Br)cc1 | -18.1%
O=[N+]([O-])c1cc(S(=O)(=O)Nc2cccc(Cl)c2)ccc1N=Nc1c(O)[nH]c2ccccc12 | -15.6%
CCOC(=O)C1CCCN(C(=O)CN(c2ccc(OC)cc2)S(=O)(=O)c2c(C)noc2C)C1 (stereo not given) | -13.4%
C[n+]1ccc(C(=O)NCc2ccccc2)cc1 | -18.9%
CCOC(=O)C1=C(C)c2ccccc2OC1(C)C(=O)OCC (stereo not given) | -21.7%
O=C(CNC(=O)C(c1ccccc1)c1ccccc1)N/N=C\c1ccc2c(c1)OCO2 | -8.18%
CCC(=O)Nc1ccccc1N1CCN(S(C)(=O)=O)CC1 | -13.4%
C=Cc1ccc(C(=O)N2CCCC(CCC(=O)N3CCN(c4ccccn4)CC3)C2)cc1 (stereo not given) | -12.3%
CCc1ccc(NC(=O)CS(=O)CC(=O)NCCCc2ccccc2)cc1 (stereo not given) | -6.8%
O=C(CCS(=O)(=O)c1ccc(Br)cc1)NCCc1ccc(Cl)cc1 | -10.1%
Cc1ccc(NC(=O)COc2ccc(/C=N\NC(=O)c3cccnc3)cc2)cc1C | -15.6%
O=C(CCNC(=O)c1ccccc1)NN=Cc1ccc(Br)o1 | -15.3%
O=C(NN1C(=O)C2C3C=CC(O3)C2C1=O)c1ccccc1 (stereo not given) | -7.63%
COc1ccc(Cc2nnc(NC(=O)Cc3cccs3)s2)cc1 | -7.35%
CCCCSc1nnc(-c2ccc(C)cc2)o1 | -17.8%
CSc1ccc(/C=N/NC(=O)c2cccc(Cl)c2)cc1 | -14.2%
Cc1oc2c(C)c3oc(=O)c(CC(=O)N[C@@H](CC(C)C)C(=O)N[C@@H](Cc4ccccc4)C(=O)O)c(C)c3cc2c1C | -9.01%
O=C(c1cc2c(s1)CCC2)N1CCN(c2ccccc2)CC1 | -15.9%
COc1ccc(S(=O)(=O)c2c[nH]c(=S)[nH]c2=O)cc1Cl | -5.98%
COCCCn1c(Cc2csc(Nc3cccc(Cl)c3)n2)nnc1SCC(=O)OC1CCCCC1 | -7.61%
C=CC1C(OC2OC(CO)C(O)C(O)C2O)OC=C(C(=O)OC)C1CC1CC(=O)CC(CC(=O)CCc2ccc(O)cc2)O1 (stereo not given) | -16.9%

SMILES | apparent inhibition (interference)
COC(=O)c1ccc(-c2c(-c3ccccc3)ncc3cc(OC)c(OC)cc23)cc1 | -3.78%
CCOc1ccc2nc(N(CCCN(C)C)C(=O)c3ccc(C(=O)c4ccccc4)cc3)sc2c1 | -0.21%
COc1cc(/C=C/C2=CC(C)(C)NC(=S)N2)cc(OC)c1OC | -12%
COC(=O)CNC(=O)C(CCSC)NC(C)=O (stereo not given) | -13.1%
COc1cc(SC)ccc1C(=O)NNC(=O)C1COc2ccccc2O1 (stereo not given) | -1.3%
COC(=O)C[n+]1cccc2ccccc21 | -9.28%
CC1=NN(C(=O)CCc2ccccc2O)C(O)(C(F)(F)F)C1 (stereo not given) | -14%
Cc1c(Cl)cnc(NC(=O)COC(=O)c2ccc(S(=O)(=O)NCc3ccco3)cc2)c1Cl | -10.4%
O=C(COc1ccc(-n2cnnn2)cc1)Nc1ccccc1Cl | -15.1%
COc1ccc(N2CCN(C(=O)CSc3nc4cc(OC)c(OC)cc4cc3C#N)CC2)cc1 | -7.08%
O=C(N/N=C/c1ccco1)c1ccc(C(=O)N/N=C/c2ccco2)o1 | -14.2%
C[N+](C)(C)CCNC(=O)c1cc[n+](Cc2ccccc2)c(/C=N/O)c1 | -12%
Cc1cc(C(=O)OCC(=O)NCc2ccco2)c(C)n1-c1ccccc1 | -9.53%
COc1cc(Cl)cc(C2NC(=O)NC(C)=C2C(=O)NCc2ccccc2)c1O (stereo not given) | -16.4% and -17.8%
O=C(COC(=O)c1cnc(Cl)c(Cl)c1)NCc1ccco1 | -17.8%
O=C(COC(=O)c1ccccc1O)NCc1ccco1 | -13.4%
COc1cccc(CC(=O)OCC(=O)NCc2ccc3c(c2)OCO3)c1 | -8.18%
CC(C)CCOc1ccc(C(=O)C[N+]2(C)CCOCC2)cc1 | -0.2%
CO/N=C(\C(=O)N[C@@H]1C(=O)N2C(C(=O)O)=C(COC(C)=O)CS[C@H]12)c1csc(N)n1 (stereo in doubt) | -15.6%
O=c1[nH]n(-c2ccc([N+](=O)[O-])cc2)c(=O)c2ccccc12 | -12.9%
CCCCCN1CC(O)=C(c2nc(-c3ccc(Cl)cc3)cs2)C1=N | -5.98%
CC(=O)Nc1ccccc1Sc1ccc2c3c(cccc13)C(=O)N(c1ccc(C)cc1)C2=O | -10.1%

SMILES | apparent inhibition (interference)
Cc1ccc(C2(C)NC(=O)N(CC(=O)Nc3ccccc3C(=O)N3CCCCC3)C2=O)cc1 (stereo not given) | -11.4%
O=C1CCC(CCC(=O)N2CCCC(C(=O)c3ccc(Cl)cc3)C2)=NN1 (stereo not given) | -3.23%
Cc1ccc(NC(=O)COC(=O)C2C3CC4OC(=O)C2C4C3)cc1Cl (stereo not given) | -4.6%
CC(C)c1ccc(NC(=S)NNc2ccc(Cl)c(C(=O)O)c2)cc1 | -8.44%
COc1ccc(Cl)cc1NC(=O)CCS(=O)(=O)c1ccc(Br)cc1 | -18.6%
CS(=O)(=O)C1=NN2C(=N)/C(=C\c3ccc(OCCOc4ccccc4)cc3)C(=O)N=C2S1 | -4.6%
CC[n+]1c(C)n(-c2ccccc2)c2ccc(NC(C)=O)cc21 | -13.9%
Cc1ccc(NC(=O)c2cc(-c3ccc(C)o3)nc3ccccc23)nc1 | -3.5%
O=C(Nc1cccnc1)c1cc2cc(Br)ccc2oc1=O | -8.18%
C[C@H](CO)N1C[C@H](C)[C@@H](CN(C)C(=O)NC2CCCCC2)Oc2ccc(NC(=O)c3ccncc3)cc2C1=O | -14.8%
O=C(Nc1cccc(F)c1)c1cc(-c2ccco2)nc2ccccc12 | -4.88%
COc1ccc(NC(=O)CN(C)C(=O)/C=C/c2cn(Cc3ccccc3)nc2-c2cccnc2)cc1 | -11.7%
Cc1ccn2c(=O)nc(SCC(=O)NCc3ccc4c(c3)OCO4)nc2c1 | -8.16%
N#Cc1ccccc1CN1C(=O)S/C(=C/c2cccn2-c2cccc(C(=O)O)c2)C1=O | -14.7%
Cc1ccc(CCNC(=O)c2ccc3nc4ccccc4c(=O)n3c2)cc1 | 0.61%
Cc1ccc(SCC(=O)NC(=O)NCc2ccco2)c(C)c1 | -4.05%
O=C(COC(=O)c1ccc(F)cc1F)Nc1ncccn1 | -16.9%
CNS(=O)(=O)c1cccc(C(=O)OCC(=O)N2c3ccccc3NC(=O)C2(C)C)c1 | -15.3%
COc1cccc2cc(-c3cc(=O)oc4cc(C)c(O)cc34)oc12 | -23.3%
COC(=O)c1ccccc1NC(=O)C1(S(=O)(=O)c2ccc(Cl)cc2)CC1 | -20.5%
O=C(CCC(=O)N/N=C/c1ccc(Br)o1)N/N=C/c1ccc(Br)o1 | -16.4%
